From PMC7819943, “Rice protein-binding microarrays: a tool to detect cis-acting elements near promoter regions in rice”
The full ranking holds about 68,000 sequences; the median of “fluorescence intensity (a.u.)” is about 9,100, and the highest 2% start at about 16,000. Many of the other results were omitted from the sample, so the highest values are more common in it than they were.

Biological target: OsWRKY34 (Oryza sativa, UniProt Q0JBA9 1-250)
Assay: protein-binding microarray (RPBM); PBS, 2% BSA, 51.3 ng/ul salmon testes DNA, 50 uM zinc acetate, 200 nM TF, 25 C, 1 h; high values mean tight binding
Conditions: protein: recombinant; tags: N-terminal polyhistidine and DsRed monomer fusion (pET32a); label: CyDye5-dUTP incorporated in the synthesized complementary strand; 3' TTTTT single-stranded linker to array surface; dsDNA, one strand shown
Outline: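 Binding signal is reported as fluorescence intensity per feature (arbitrary units) from an Axon 4000B scanner. Incubation used 200 nM of each Ni–NTA-purified, N-terminally polyhistidine- and DsRed-fused transcription factor from E. coli BL21-CodonPlus on a double-stranded custom Agilent array for 1 h at 25 °C, with 50 µM zinc acetate in the buffer, followed by washing.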

Chain of OsWRKY34 (Q0JBA9 entry or part of it): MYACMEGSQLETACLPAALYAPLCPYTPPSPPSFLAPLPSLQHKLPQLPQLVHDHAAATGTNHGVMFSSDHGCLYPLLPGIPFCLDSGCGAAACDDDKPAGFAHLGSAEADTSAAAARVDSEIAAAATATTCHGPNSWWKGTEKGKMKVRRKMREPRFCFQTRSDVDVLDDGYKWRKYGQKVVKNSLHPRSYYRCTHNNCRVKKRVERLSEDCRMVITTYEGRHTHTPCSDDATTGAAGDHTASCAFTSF

Going from “CGTCTCTCCCGATCCGTCCCATCAAAAAGCAACACCAATACGGAGTCACCTAGTGCAG” to “ATTTTTATAGTATTACATCTACGTGTAAAGTTTCATCTTTCGGAGTCACCTAGTGCAG”, the binding signal falls from 8530 fluorescence intensity (a.u.) to 8260 fluorescence intensity (a.u.).

Going from “CTATGGTTTGGTTTGAATTTTACTGTTGTATGCTGTTCCCCGGAGTCACCTAGTGCAG” to “TGGCCGGGAGGGTTGGCCCTTGTGGTTTCGGGGTTTGGTTCGGAGTCACCTAGTGCAG”, the binding signal rises from 8660 fluorescence intensity (a.u.) to 15900 fluorescence intensity (a.u.).

Going from “CTTTTCTCATCCCTTTTGTTTCTTCACTCCGGCTCACCGCCGGAGTCACCTAGTGCAG” to “GTACACGTTACCCGCGTGGGTGTGGGTATGGGGATGATTTCGGAGTCACCTAGTGCAG”, the binding signal rises from 8230 fluorescence intensity (a.u.) to 11700 fluorescence intensity (a.u.).

Going from “TATTTTTGACCAGAGGGAGGGTTTTTTTTTTTTTGAGAGACGGAGTCACCTAGTGCAG” to “GCGGTGATGACAGACGGGAGAGGGAGGGTTTTTTTTGTTACGGAGTCACCTAGTGCAG”, the binding signal rises from 10300 fluorescence intensity (a.u.) to 18200 fluorescence intensity (a.u.).

Going from “TAGGGTTTGGTTGGGTTTTTGGGTGTTTTCAGACGGAGAGCGGAGTCACCTAGTGCAG” to “GATCAGAGATGAGGGCGGGCGGGTTGACTGGGAGAGTAGACGGAGTCACCTAGTGCAG”, the binding signal rises from 12800 fluorescence intensity (a.u.) to 20500 fluorescence intensity (a.u.).

First: GGGTTGAGATGGGAGTAGAGGGGAGTGAGGTGGAAGAAGACGGAGTCACCTAGTGCAG
Second: GGGTGTTTTCAGACGGAGAGAGGCGGCGGCGGCGGCGGGGCGGAGTCACCTAGTGCAG
The binding signal of the first is lower: 8360 fluorescence intensity (a.u.) for the first, 18500 fluorescence intensity (a.u.) for the second.

Going from “AGTGTTCTAGACTTACGGGTTACGGTTTTTTTTGTTAGAGCGGAGTCACCTAGTGCAG” to “TGAGAAAGAGAGAGAGAGGGAGATGGCTGGGGAGACGGGGCGGAGTCACCTAGTGCAG”, the binding signal rises from 8090 fluorescence intensity (a.u.) to 9660 fluorescence intensity (a.u.).

First: CGAGGGAGAGGGGAGAGGGGAGTGCGGCGGGTGAGGCGGGCGGAGTCACCTAGTGCAG
Second: ACACAGCCACACACCAACATGCCCTTCAGGTCTTCACACTCGGAGTCACCTAGTGCAG
The binding signal of the first is higher: 9650 fluorescence intensity (a.u.) for the first, 9550 fluorescence intensity (a.u.) for the second.

First: TTGTCTCCTATCTTGTGCCGTGCCTTCTTAAACCATTGCTCGGAGTCACCTAGTGCAG
Second: CATGGCCTAGTTGGGGTGTTGCGTATGTAATTTATCTGTCCGGAGTCACCTAGTGCAG
The binding signal of the first is higher: 8610 fluorescence intensity (a.u.) for the first, 8100 fluorescence intensity (a.u.) for the second.

Compared with “TTGACGGAGCATCTATACCCGGTTTTGTAGTTCATGAACACGGAGTCACCTAGTGCAG”, “ATTTTGGTACTACTCTATATTTTAGTTTGCAGCTTGTGCTCGGAGTCACCTAGTGCAG” is higher in binding signal: 9100 fluorescence intensity (a.u.) for the first, 10600 fluorescence intensity (a.u.) for the second.

Compared with “ATATACACATTCTCCCATTGCTATATTATCTGTATTCTGACGGAGTCACCTAGTGCAG”, “GATCTTGTGCACCTTACAAATTACATTGCCGACCATAAAACGGAGTCACCTAGTGCAG” is lower in binding signal: 13400 fluorescence intensity (a.u.) for the first, 9320 fluorescence intensity (a.u.) for the second.

Compared with “CTCTCTCTATCCATCTCTTTCTCTCTCTCTTACACAACAACGGAGTCACCTAGTGCAG”, “ATCTATCACCATCTCTCCTTGATCTTGTGCACCTTACAAACGGAGTCACCTAGTGCAG” is higher in binding signal: 8150 fluorescence intensity (a.u.) for the first, 16800 fluorescence intensity (a.u.) for the second.

First: GTTATCAGCTTTTCTTTTTTTTTTGAAATTTCAGATTATTCGGAGTCACCTAGTGCAG
Second: CCCCATTCACTTCCACAGACAAGTAGCATCACCTTTCAGTCGGAGTCACCTAGTGCAG
The binding signal of the first is higher: 8980 fluorescence intensity (a.u.) for the first, 8710 fluorescence intensity (a.u.) for the second.

First: ATTTTAATGTATGACGCCGTTGACTTTTTGTCCAACGTTTCGGAGTCACCTAGTGCAG
Second: CGATCAACGTTTGACTATTTGTTTTATTCAAAATTTTTGTCGGAGTCACCTAGTGCAG
The binding signal of the first is higher: 25600 fluorescence intensity (a.u.) for the first, 9460 fluorescence intensity (a.u.) for the second.

Compared with “CCTCCTTTTGACTCAGCAAGTCAATTGTGGTCAACCTGCCCGGAGTCACCTAGTGCAG”, “GTTGACCGTTGACCTTTTTGTGGGTCAACTCAATCAAGACCGGAGTCACCTAGTGCAG” is higher in binding signal: 8970 fluorescence intensity (a.u.) for the first, 16600 fluorescence intensity (a.u.) for the second.

First: CCATATTTTAATGTATGACGCCATTGACTTTTTGTCCAACCGGAGTCACCTAGTGCAG
Second: TAAATGTTTAACGTTGTTGACTTTTTTAAACATGTTTGACCGGAGTCACCTAGTGCAG
The binding signal of the first is higher: 14500 fluorescence intensity (a.u.) for the first, 13500 fluorescence intensity (a.u.) for the second.

Going from “TAAATGTTTAACGTCGTTGACTTTTTTAAACATGTATGACCGGAGTCACCTAGTGCAG” to “CACCTTGACTCAGCGTGGTTGACTCTAGTCAACTTGTCACCGGAGTCACCTAGTGCAG”, the binding signal falls from 19200 fluorescence intensity (a.u.) to 10400 fluorescence intensity (a.u.).

Compared with “AATATATGACGCCGTTAACTTTTCGAACAACATTTGACTACGGAGTCACCTAGTGCAG”, “GTATGACGCCGTTGACTTTTCGATCAACGTTTGACTATTTCGGAGTCACCTAGTGCAG” is higher in binding signal: 9760 fluorescence intensity (a.u.) for the first, 25300 fluorescence intensity (a.u.) for the second.

First: CACCAAGCATGTCCATGACCTTGCACTCTTGGCTCACTCGCGGAGTCACCTAGTGCAG
Second: CAAAATCCTTTTTCTTTTTTTCATTTTTTCTGTGCTTTTTCGGAGTCACCTAGTGCAG
The binding signal of the first is lower: 8030 fluorescence intensity (a.u.) for the first, 8680 fluorescence intensity (a.u.) for the second.

Going from “TAGGCTGATGGGTCTTCATGCTTCGGTTCATCTTCGTCTCCGGAGTCACCTAGTGCAG” to “GGTGAGCTCTCTTTAATGCATATACACAGCAGCCTATTGCCGGAGTCACCTAGTGCAG”, the binding signal falls from 10200 fluorescence intensity (a.u.) to 8440 fluorescence intensity (a.u.).

Going from “TGTGATTTGCACCGCATACTTTCCCCGACAATAGATCATCCGGAGTCACCTAGTGCAG” to “CCTCCGCTTCTTCGCCGCCGCCGCCATCCCGCCCTAGCGACGGAGTCACCTAGTGCAG”, the binding signal rises from 8850 fluorescence intensity (a.u.) to 9070 fluorescence intensity (a.u.).

First: ATTTTCTTTAAGAGATGTTCTTGTCTGTTGTCAGGTTTGTCGGAGTCACCTAGTGCAG
Second: ACCGTCGTCAGCAACGCCGCTACTGCCACTGCAATTGCCGCGGAGTCACCTAGTGCAG
The binding signal of the first is higher: 9670 fluorescence intensity (a.u.) for the first, 8320 fluorescence intensity (a.u.) for the second.

First: TATTTTAATGTATGACGCCGTTGACTTTTTAATCAATGTTCGGAGTCACCTAGTGCAG
Second: TGTGTACTATTTTTTCTACCGTTGGATACAAATATGAGGGCGGAGTCACCTAGTGCAG
The binding signal of the first is higher: 29100 fluorescence intensity (a.u.) for the first, 8510 fluorescence intensity (a.u.) for the second.

First: TTAATGTATGACGCCGTTGACTTTTTAATAAACGTTTGACCGGAGTCACCTAGTGCAG
Second: CCTTTTGGACGTACGTCGATAGTTGGGTAAATATGAAAAACGGAGTCACCTAGTGCAG
The binding signal of the first is higher: 40900 fluorescence intensity (a.u.) for the first, 11400 fluorescence intensity (a.u.) for the second.

Compared with “TTTAATGTATCACACCGTTAATTTTTTTTCAACGTTTGACCGGAGTCACCTAGTGCAG”, “CCGCATTTTAATGTATGACGTCATTGACTTTTCGATCAACCGGAGTCACCTAGTGCAG” is higher in binding signal: 8900 fluorescence intensity (a.u.) for the first, 10200 fluorescence intensity (a.u.) for the second.

Compared with “TTAATGTATGACGCCGTTGACTTTTTAATCAACGTTTGACCGGAGTCACCTAGTGCAG”, “ACCTGTAAACTACCGTTGGATAAAAAATAAACGTATGAGACGGAGTCACCTAGTGCAG” is higher in binding signal: 25900 fluorescence intensity (a.u.) for the first, 63600 fluorescence intensity (a.u.) for the second.

Going from “CTGAAAATTTTGTGCGCTCACACCATGTGCTACATTTGTCCGGAGTCACCTAGTGCAG” to “TTCCTCCGTTTTTTTTATTCCTGCAACTAAAAGGTATTCTCGGAGTCACCTAGTGCAG”, the binding signal falls from 10700 fluorescence intensity (a.u.) to 8860 fluorescence intensity (a.u.).
